# Bioassay records from PubChem BioAssay.
# ALOX12 inh: ALOX12 (human) lipoxygenase inhibition. purified 12hLO, xylenol orange hydroperoxide absorbance. Potency, µM (top dose mostly 108 µM), for the others: at the highest dose activity change, negative = inhibition, actives largely listed as inhibitors. 1.1% of 580,000 active; also: potency is read from the fitted curve at half-maximal effect; % is scaled to controls: 0 for no effect and ±100 for the full control effect
#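 Purified human 12hLO at 150 nM in 25 mM Hepes, 0.01% Triton X-100, pH 7.0, preincubated 15 min at room temperature with compound. Reaction started with 40 uM arachidonic acid, 30 min at room temperature. Hydroperoxide measured by Fe-xylenol orange, 573/405 nm absorbance ratio.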
# POLI inh: blocks human DNA polymerase iota activity. Q9UNA4. Pol iota fluorescent replication assay, 10 min. Potency, µM (doses to about 115 µM), for the others: top-dose activity, negative = inhibition, actives largely listed as inhibitors. 1% of 390,000 active; also: potency is read from the fitted curve at half-maximal effect
#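 Pol iota at 10 nM preincubated 15 min with compounds at room temperature; reaction started with fluorescent substrate, 50 nM final. Fluorescence read kinetically at 0 and 10 min; buffer-only wells as negative control.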
# Pol kappa inh-1: DNA polymerase kappa (human) inhibition. Q9UBT6. purified Pol kappa, fluorescent DNA synthesis assay, 10 min. Potency, µM (doses to about 107 µM), without a hit: top-dose activity, negative = inhibition, hits mostly inhibitors. 0.53% of 400,000 active. AID 588579; also: potency is read from the fitted curve at half-maximal effect; % is scaled to controls: 0 for no effect and ±100 for the full control effect
#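 Enzyme at 10 nM met test compounds for 15 min at room temperature. Substrate addition (50 nM final) began the reaction, which was monitored by fluorescence at 0 and 10 min.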
# Pol beta inh: blocks human DNA polymerase beta activity | Pol beta primer extension/strand displacement, fluorescence kinetic | 1.3% of 340,000 active | Potency, µM (highest dose often 114 µM), without a hit: at the highest dose activity change, negative = inhibition, most hits filed as inhibitors; also: potency is read from the fitted curve at half-maximal effect; % is scaled to controls: 0 for no effect and ±100 for the full control effect
#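 Pol beta (10 nM) and compounds were preincubated 15 min at room temperature, then 50 nM substrate (final) started primer extension/strand displacement. Reads were taken at 0 and 10 min; concentration-response data were fitted to a four-parameter Hill equation.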
# Pol eta inh-1: blocks human DNA polymerase eta activity; Q9Y253; recombinant Pol eta, fluorescent DNA replication assay; Potency, µM (top dose mostly 114 µM), inactives show top-dose activity change, negative = inhibition, most hits filed as inhibitors; 1.2% of 390,000 active; also: potency is read from the fitted curve at half-maximal effect; % is scaled to controls: 0 for no effect and ±100 for the full control effect
#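 Pol eta at 10 nM preincubated with compounds 15 min at room temperature; reaction started with fluorescent substrate (50 nM final) and read kinetically at 0 and 10 min.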
# PI5P4K alpha inh: inhibitors of human PI5P4K alpha; PI5P4Kalpha enzyme, ADP-Glo luminescence, 60 min; active compounds read low; max response, %; 1.2% of 330,000 active; AID 652105; active = max response of -50% or lower; inconclusive = between -30% and -50%; inactive = -30% or higher; also: value at the top dose of about 77 µM; % is scaled to controls: 0 for no effect and ±100 for the full control effect
# Target sequence (P48426 whole entry, looked up): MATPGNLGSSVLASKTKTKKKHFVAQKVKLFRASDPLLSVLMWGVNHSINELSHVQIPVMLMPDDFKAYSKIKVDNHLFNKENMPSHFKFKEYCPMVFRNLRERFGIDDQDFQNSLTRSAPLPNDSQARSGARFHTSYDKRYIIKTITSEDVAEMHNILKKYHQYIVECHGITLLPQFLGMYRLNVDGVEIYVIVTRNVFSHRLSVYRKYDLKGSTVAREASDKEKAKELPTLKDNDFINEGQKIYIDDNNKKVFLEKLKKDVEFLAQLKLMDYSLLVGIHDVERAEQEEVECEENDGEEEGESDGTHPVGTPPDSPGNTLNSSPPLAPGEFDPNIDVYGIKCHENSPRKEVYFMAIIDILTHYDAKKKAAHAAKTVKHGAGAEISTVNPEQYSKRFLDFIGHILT
#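 Enzyme plus substrate dispensed, test compounds pinned in, then ATP (5 microM final) added. After 60 min at RT, ADP-Glo reagent 1 for 45 min and reagent 2 for 30 min preceded luminescence imaging.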
# GALK confirm: galactokinase (human) inhibition, confirmation | shares compounds with Pol eta inh-1 | Potency, µM (doses to about 115 µM), for inactives: at the highest dose activity, negative = inhibition, usual class: inhibitors | purified GALK, Kinase-Glo ATP depletion luminescence | 70% of 150 active
# Redox cycling: generates H2O2 by redox cycling, flagging GALK artifacts; shares compounds with Pol eta inh-1; Phenol red-HRP H2O2 redox cycling, absorbance 600 nm; Potency, µM (titrated, usually from 115 µM), inactives show top-dose activity change, negative = H2O2 signal, hits mostly inhibitors; 40% of 150 active
# HEK293 tox: reduces HEK-293 cell viability in GALK counter-screen | shares compounds with Pol eta inh-1 | HEK-293 viability, ATP luminescence (CellTiter-Glo), 24/48 h | Potency, µM (top dose mostly 46.1 µM), inactives show at the top dose activity change, negative = cytotoxicity, usual class: inhibitors | 10% of 170 active | AID 2547; also: potency is read from the fitted curve at half-maximal effect; % is scaled to controls: 0 for no effect and ±100 for the full control effect
# Pol kappa inh-2: Pol kappa (human) inhibition, cherry-pick confirmation; shares compounds with Pol eta inh-1; purified Pol-kappa, fluorescent strand-displacement substrate; Potency, µM, most hits filed as inhibitors; 76% of 920 active; also: potency is read from the fitted curve at half-maximal effect
# Pol eta inh-2: confirmation of human DNA polymerase eta inhibitors; shares compounds with Pol eta inh-1; Pol eta primer extension, TAMRA/BHQ fluorescence, 10 min; Potency, µM, most hits filed as inhibitors; 64% of 2,600 active; also: potency is read from the fitted curve at half-maximal effect
# Numbers without * were called inactive; ? = inconclusive; nt = no result shown; [ ] = remark or other dose. Most compounds without a hit are left out; they make up all but 2.9% or so of the library. Unless noted, calls follow the shape of the dose curve; as a rule, active = well fitted curve in the direction sought with a large enough effect; inconclusive = small, poorly fitted or top-dose-only effect, or another doubt; inactive = no such curve, though single readings can be large; an effect the other way counts as inactive or inconclusive.
SMILES,ALOX12 inh,POLI inh,Pol kappa inh-1,Pol beta inh,Pol eta inh-1,PI5P4K alpha inh,Pol eta inh-2,others
c1ccc(COc2ccc(-c3sc(Nc4ccccc4)n[n+]3-c3ccccc3)cc2)cc1,nt,nt,nt,4.5%,nt,nt,nt,
COc1ccc(NC(=O)N/C=C/c2ccco2)cc1,?,?,?,25.1µM*,44.7µM*,-15.0,?,
O=c1c(C(c2ccc(O)cc2)c2c(O)nc3n(c2=O)CCS3)c(O)nc2n1CCS2,391.5%,-26.1%,-39.5%,3.2%,20µM*,-58.8*,?,
O=C(CSc1nnc(Nc2ccccc2F)s1)NC1CCS(=O)(=O)C1 (centres undefined),340.4%,0.4%,-13.2%,nt,-4.2%,-1.9,nt,
O=C(OCc1nc2ccccc2o1)c1cc(S(=O)(=O)N2CCCCC2)ccc1Cl,-6.6%,nt,nt,nt,nt,nt,nt,
COc1ccc2c(CN3CCC(C)CC3)cc(=O)oc2c1,-24.1%,nt,nt,nt,nt,nt,nt,
Cc1ccc(-n2nc(C)c3c(C(=O)O)cc(C)nc32)cc1,?,?,-28.3%,17.4%,2.5%,nt,nt,
Cc1ccc(C)c(N2CCN(S(=O)(=O)c3ccc4c(c3)C(C)(C)C(=O)N4C)CC2)c1,145.3%,-17.8%,-2.1%,-2.5%,-8.3%,-0.3,nt,
CCCc1ccc(C(=O)NC2CCSC2=O)cc1 (centres undefined),-33.2%,nt,nt,nt,nt,nt,nt,
CCCCn1c(=O)n(CC(O)COc2ccc(OCC)cc2)c(=O)c2c1ncn2CCOC (centres undefined),-2.8%,nt,nt,nt,nt,nt,nt,
O=C(Nc1ccc2c(c1)OCO2)c1cnn2c(C(F)(F)F)cc(-c3ccc(F)cc3)nc12,-1.1%,nt,nt,nt,nt,nt,nt,
O=c1c(C=Nc2cccc(C(F)(F)F)c2)c[nH]n1-c1cccc(Cl)n1,-22.1%,-8.3%,-1.9%,?,89.1µM*,nt,?,
CC1=C(C(=O)Nc2ccccc2)C(c2cccc(Cl)c2)N2C(=O)CSC2=N1 (centres undefined),1.1%,nt,nt,nt,nt,nt,nt,
O=C(Nc1ccccc1)c1cn2ccccc2n1,-20.6%,-19.4%,-13.7%,9.3%,-7.7%,-4.2,nt,
CC(=O)c1c(C)oc2c1cc(NS(=O)(=O)c1ccc(Br)cc1)c1ccccc12,-23.8%,48.4%,-2.5%[60.1 µM],-18.5%,-20.6%,nt,nt,
COc1ccc(/C=N/NC(=O)c2[nH]c3ccc(Cl)cc3c2-c2ccccc2)c(C(=O)O)c1OC,0.0%,27.1%,-6.1%,-19.6%,79.4µM*,-5.0,37.9*,
CC(=O)n1cc(N(C(=O)CCl)c2ccccc2)c2ccccc21,?,-15.2%,-0.5%,2.8%,14.1µM*,3.2,42.6*,
O=C(O)CN1C(=O)/C(=C\c2cc(Br)ccc2OCc2ccc(F)cc2)SC1=S,2.51µM*,39.8µM*,-69.1%,39.8µM*,39.8µM*,?,?,
O=C(N[C@@H]1CN(Cc2cc(F)cc(F)c2)C[C@H]1CO)c1ccccc1,9.2%,nt,nt,nt,nt,nt,nt,
